Measured values from PubChem BioAssay (NCATS).
Records with an inconclusive call do not appear. Entries that show only a call come without a potency. The source made the active and inactive calls. Calls follow the shape of the dose curve; as a rule, active = well fitted inhibition curve with a large enough effect in the signal ratio, with a control signal flat (not every such curve was filed as active); inconclusive = small, poorly fitted or top-dose-only effect, or effect the other way, or a change in a side signal; inactive = flat fitted curve, though single readings scatter; the % refers to the signal ratio.

Test: qHTS Assay for Identification of Small Molecule Antagonists for NFkB Signaling Pathway (AID 895)
Settings: NFkB beta-lactamase reporter cells, FRET ratio 460/530, stimulated with 10 pM TNF alpha; series mostly up to 38.3 µM
Description: NIH Molecular Libraries Screening Centers Network [MLSCN]
NIH Chemical Genomics Center [NCGC]
The TNF alpha/NFkB signaling pathway was assayed in NFkB-bla cells (Invitrogen), a ME-180 cervical carcinoma line containing a stably integrated beta-lactamase reporter gene controlled by a NFkB response element. […] The assay was screened at the EC50 of TNF alpha activation to identify inhibitors of TNF alpha/NFkB signaling.
NCGC Assay Protocol Summary:
Cells were trypsinized, washed in assay medium (AM, OPTI MEM with 0.5% fetal bovine serum, 0.1 mM nonessential amino acids, 1 mM sodium pyruvate, 10mM HEPES pH 7.3, 100U/ml penicillin, and 100 ug/ml streptomycin) and plated at 1000 cells/5 uL/well into black clear-bottom 1536 well plates. After an overnight incubation at 37 C and 5% CO2, 23 nL of compound were delivered by a pin tool, 1 uL of TNF alpha (10 pM final concentration in AM) was added and plates were incubated at 37 C for 5 hrs. One uL of LiveBLAzerTM detector mix (Invitrogen) was added, the plates incubated at room temperature for 2 hrs, and fluorescence intensity at 460 and 530 nm emission was measured at 405 nm excitation by an Envision (Perkin Elmer).
Potency is read from the fitted curve at half-maximal effect.

**Q.** Which Potency does the source give for `CC(=O)NCCc1ccc(O)c(O)c1` here?
**A.** Its Potency is “inactive”.

**Q.** With `CCn1c(=O)c2[nH]c(-c3ccccc3)nc2n(CC)c1=O` as the compound, how does the Potency read?
**A.** The Potency was “inactive”.

**Q.** With `N=C1Sc2ccccc2C2=NCCCN12` as the compound, how does the Potency read?
**A.** The Potency was 2000 nM (active).

**Q.** For `Oc1ccc(/C=C\c2cc(O)cc(O)c2)cc1`, which Potency is on record?
**A.** The Potency was “inactive”.

**Q.** Which Potency does the source give for `N=C(N)SCCc1cccc(CCSC(=N)N)c1` here?
**A.** Its Potency is “inactive”.

**Q.** For `CC(C)CN(C)c1nc(N)c(C(=O)N=C(N)N)nc1Cl`, which Potency is on record?
**A.** The Potency was “inactive”.

**Q.** With `NCCC(=O)NCCc1cnc[nH]1` as the compound, how does the Potency read?
**A.** Its Potency is “inactive”.

**Q.** Which Potency does the source give for `COC(=O)c1c(-c2cc(OC)c(OC)c(OC)c2)c2ccc(OCc3ccccn3)cc2c(=O)n1-c1ccc(N)cc1` here?
**A.** The Potency was 3160 nM (active).

**Q.** Which Potency does the source give for `O=C(Cc1ccc(Cl)c(Cl)c1)OCCN1CCCC1` here?
**A.** Its Potency is “inactive”.

**Q.** With `NC(=NCCC[C@H](N)C(=O)O)NO` as the compound, how does the Potency read?
**A.** Its Potency is 398 nM (active).
